Measured values: the supplement of paper PMC8253809

Key:
Assay in all cases: growth inhibition (% activity, log2 RLU normalised to DMSO / staurosporine); higher = more growth inhibition
Details in all cases: 33 µM
DIPGX29 = tested on: DIPGX29 (H3.3 K27M diffuse intrinsic pontine glioma line)
Summary of the method: (§1)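 Approved drugs were tested in triplicate at a single final concentration of about 33 μM for 7 days at 37 °C, 5% CO2, on pHGG cell lines and H9-derived neural stem cells. Readout was CellTiter-Glo luminescence, log2-transformed and scaled per plate to % activity between solvent and positive control wells. The median over replicates gives the growth-inhibition value.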

DIPGX37 = tested on: DIPGX37 (H3.3 K27M diffuse intrinsic pontine glioma line)
Summary of the method: as §1

DIPGX7 = tested on: DIPGX7 (H3.3 K27M diffuse intrinsic pontine glioma line)
Summary of the method: as §1

DIPGX9 = tested on: DIPGX9 (diffuse intrinsic pontine glioma line)
Summary of the method: as §1

HGGX39 = tested on: HGGX39 (paediatric high-grade glioma line)
Summary of the method: as §1

HGGX6 = tested on: HGGX6 (H3.3 G34R paediatric high-grade glioma line)
Summary of the method: as §1

HNSC = tested on: HNSC
Summary of the method: as §1

SUDIPGIV = tested on: SUDIPGIV (diffuse intrinsic pontine glioma line)
Summary of the method: as §1

SUDIPGVI = tested on: SUDIPGVI (diffuse intrinsic pontine glioma line)
Summary of the method: as §1

SUDIPGXIII = tested on: SUDIPGXIII (diffuse intrinsic pontine glioma line)
Summary of the method: as §1

| Compound | growth inhibition (DIPGX29) [%] | growth inhibition (DIPGX37) [%] | growth inhibition (DIPGX7) [%] | growth inhibition (DIPGX9) [%] | growth inhibition (HGGX39) [%] | growth inhibition (HGGX6) [%] | growth inhibition (HNSC) [%] | growth inhibition (SUDIPGIV) [%] | growth inhibition (SUDIPGVI) [%] | growth inhibition (SUDIPGXIII) [%] |
| --- | --- | --- | --- | --- | --- | --- | --- | --- | --- | --- |
| CCCC(C(=O)OCCN(CC)CC)(c1ccccc1)c1ccccc1 | 3.18 | 1.54 | 2.35 | 0.685 | 0.885 | 3.92 | 4.69 | 1.52 | 1.12 | 2.55 |
| Cc1cc(N)c2ccccc2[n+]1CCCCCCCCCC[n+]1c(C)cc(N)c2ccccc21 | 39.6 | 46.2 | 35.4 | 41.1 | 55.5 | 36.2 | 57.8 | 50 | 50.9 | 52.5 |
| COc1ccc(CNc2nc(N3CCC[C@H]3CO)ncc2C(=O)NCc2ncccn2)cc1Cl | -1.4 | -6.17 | -0.329 | -0.502 | -0.964 | -0.0101 | -2.71 | -1.36 | -2.1 | -0.559 |
| Cc1cc(NC(=O)C2=C(O)c3ccccc3S(=O)(=O)N2C)no1 | -3.22 | -1.66 | -1.69 | -3.17 | -4.59 | -4.04 | 7.58 | -5.37 | -10.5 | -0.431 |
| CN(C)CCCN1c2ccccc2CCc2ccccc21 | -0.201 | 2.87 | 0.728 | 1.54 | 6.76 | 3.35 | 3.17 | 2.4 | -0.367 | 2.4 |
| CC(=O)O[C@H]1C(=O)[C@@]2(C)[C@H]([C@H](OC(=O)c3ccccc3)[C@]3(O)C[C@H](OC(=O)[C@H](O)[C@@H](NC(=O)c4ccccc4)c4ccccc4)C(C)=C1C3(C)C)[C@]1(OC(C)=O)CO[C@@H]1C[C@@H]2O | 9.71 | 8.37 | 6.36 | 22 | 32.7 | 16.2 | 60.4 | 25.9 | 6.74 | 6 |
| CC(O)(P(=O)(O)O)P(=O)(O)O | -0.191 | 1.06 | -0.11 | -0.168 | -1.7 | 1.43 | -0.64 | -0.506 | 1.73 | 0.673 |
| Nc1cccc2c1C(=O)N(C1CCC(=O)NC1=O)C2=O (stereo not given) | 0.275 | 2 | 0.718 | -0.934 | -1.86 | -0.402 | 0.283 | -0.313 | 0.743 | -1.19 |
| CC(=O)OCC(=O)[C@@]12OC(C)(C)O[C@@H]1C[C@H]1[C@@H]3C[C@H](F)C4=CC(=O)C=C[C@]4(C)[C@@]3(F)[C@@H](O)C[C@@]12C | 0.7 | 2.1 | -1.12 | 3.42 | 2.3 | -0.607 | 5.54 | -2.88 | 0.11 | 2.76 |
| CCOC(=O)[C@H](CCc1ccccc1)N[C@@H](C)C(=O)N1CCC[C@H]1C(=O)O | 1.73 | -8.18 | 0.205 | 0.307 | 0.569 | -0.623 | 1.11 | -1.94 | -1.02 | -3.41 |
